Test results taken from PubChem BioAssay (Tox21).
Results filed as inconclusive are left out. Active and inactive are the calls of the source. Unless noted, calls follow the shape of the dose curve; as a rule, active = well fitted curve in the direction sought with a large enough effect in the repeat runs; inconclusive = weak or mixed curves; inactive = no such curve, though single readings can be large; an effect the other way counts as inactive or inconclusive.

Columns and labels:
[1] = qHTS assay to identify small molecule antagonists of the thyroid receptor (TR) signaling pathway - cell viability counter screen (AID 743064); also: nearly all actives have a fitted effect of over 50% in size
In short: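 GH3.TRE-Luc rat pituitary cells carrying a TRE-luciferase reporter were treated with compound plus 1 nM T3 (final) for 23.5 h at 37 °C. Viability was then read in the same wells by CellTiter-Fluor fluorescence after a further 30 min.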

[2] = qHTS assay to identify small molecule antagonists of the thyroid receptor (TR) signaling pathway (AID 743065); also: series mostly up to about 70 µM; nearly all actives have a fitted effect of over 55% in size
In short: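 GH3.TRE-Luc rat pituitary cells (two TREs driving luciferase) were dosed with compound, then stimulated with 1 nM T3 (final) for 23.5 h at 37 C. ONE-Glo luminescence was the read-out, with CellTiter-Fluor fluorescence as the cytotoxicity counter-screen.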

[3] = tested on: thyroid hormone receptor (rat, GH3 cells); test: qHTS assay to identify small molecule agonists of the thyroid receptor (TR) signaling pathway (AID 743066; calls by dose curve)
[4] = molecular target: Estrogen receptor (Homo sapiens) (UniProt P03372); test: qHTS assay to identify small molecule antagonists of the estrogen receptor alpha (ER-alpha) signaling pathway (AID 743069; active = well fitted curve in the direction sought with a large enough effect in the signal ratio in the repeat runs, not every such curve was filed as active; the % refers to the signal ratio)
In short: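 HEK293 ER-alpha-UAS-bla GripTite cells, held overnight in 2% charcoal-stripped FBS, 5,000 cells/well, preincubated 4 h, then compound plus 17beta-estradiol for 18 h at 37C. Beta-lactamase read by LiveBLAzer B/G FRET substrate, 2 h at room temperature.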

[5] = qHTS assay to identify small molecule antagonists of the estrogen receptor alpha (ER-alpha) signaling pathway - cell viability counter screen (AID 743074; calls by dose curve;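 also: HEK293 cells carrying ER-alpha-UAS-bla reporter stimulated with 17beta-estradiol; nearly all actives have a fitted effect of over 45% in size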)
[6] = molecular target: Estrogen receptor (Homo sapiens) (UniProt P03372); test: qHTS assay to identify small molecule agonists of the estrogen receptor alpha (ER-alpha) signaling pathway (AID 743075; calls by dose curve)
[7] = molecular target: Estrogen receptor (Homo sapiens) (UniProt P03372); test: qHTS assay to identify small molecule agonists of the estrogen receptor alpha (ER-alpha) signaling pathway using the BG1 cell line (AID 743079); also: nearly all actives have a fitted effect of over 20% in size
[8] = qHTS assay to identify small molecule antagonists of the estrogen receptor alpha (ER-alpha) signaling pathway using the BG1 cell line (AID 743080; calls by dose curve;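 also: BG1 cells stimulated with 17beta-estradiol alongside compound; series mostly up to about 70 µM; nearly all actives have a fitted effect of over 25% in size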)
In short: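 Luminescence from a 4×ERE-luciferase reporter in BG1-Luc-4E2 cells served as read-out. Cells, pre-cultured 5 days in stripped-serum phenol-red-free medium, were exposed to compound with 17beta-estradiol co-stimulation for 21.5 h at 37 C.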

[9] = qHTS assay to identify small molecule antagonists of the estrogen receptor alpha (ER-alpha) signaling pathway using the BG1 cell line - cell viability counter screen (AID 743081);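 also: compound given together with 17beta-estradiol as the ER stimulus; series mostly up to about 70 µM; nearly all actives have a fitted effect of over 45% in size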
Aromatase (Homo sapiens) = Aromatase (Homo sapiens) (UniProt P11511); test: qHTS assay to identify aromatase inhibitors (AID 743083); also: series mostly up to about 70 µM; nearly all actives have a fitted effect of over 55% in size
[10] = qHTS assay to identify aromatase inhibitors - cell viability counter screen (AID 743084);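 also: cells stimulated with testosterone during compound exposure; nearly all actives have a fitted effect of over 55% in size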
[11] = molecular target: Aryl hydrocarbon receptor (Homo sapiens) (UniProt P35869); test: qHTS assay to identify small molecule that activate the aryl hydrocarbon receptor (AhR) signaling pathway (AID 743085);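 also: HG2L7.5c1 human HepG2 liver cells with stably integrated DRE-driven firefly reporter; series mostly up to about 70 µM; nearly all actives have a fitted effect of over 15% in size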
In short: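 HepG2 cells (HG2L7.5c1) stably carrying a firefly luciferase reporter driven by 20 dioxin responsive elements were exposed to compound for 24 h at 37C after a 5 h settling period; luminescence rise (ONE-Glo) indicated activation.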

[12] = qHTS assay to identify small molecule that activate the aryl hydrocarbon receptor (AhR) signaling pathway - cell viability counter screen (AID 743086);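 also: HepG2 liver cells carrying the AhR DRE luciferase reporter; series mostly up to about 70 µM; nearly all actives have a fitted effect of over 45% in size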
In short: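 HepG2-AhR-luc (HG2L7.5c1) cells, 4000/well, treated 24 h at 37 C with compound; viability measured as CellTiter-Fluor fluorescence after 30 min in the same wells as the luciferase read.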

[13] = qHTS assay to identify small molecule antagonists of the peroxisome proliferator-activated receptor gamma (PPARg) signaling pathway - cell viability counter screen (AID 743194); also: nearly all actives have a fitted effect of over 55% in size
In short: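 Cytotoxicity counter screen in PPARg-bla HEK293H cells, same wells as reporter assay. Compounds plus 50 nM rosiglitazone (final) for 17 h at 37 C, then viability read by CellTiter-Glo luminescence.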

[14] = qHTS assay for small molecule agonists of the antioxidant response element (ARE) signaling pathway - cell viability counter screen (AID 743203; calls by dose curve; also: nearly all actives have a fitted effect of over 55% in size)
In short: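 Following 16 hrs of compound treatment at 37C, HepG2 cells with an ARE-controlled beta-lactamase gene were lysed with CellTiter-Glo. Luminescence was read after 30 min at room temperature.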

[15] = qHTS assay for small molecule activators of the heat shock response signaling pathway - cell viability counter screen (AID 743209); also: nearly all actives have a fitted effect of over 50% in size
In short: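 Readout: CellTiter-Glo luminescence, 30 min at room temperature. System: HSE-bla HeLa cells, 1500/well, plated overnight. Treatment: compounds in DMSO, 5 h at 37 C.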

[16] = qHTS assay for small molecule activators of the heat shock response signaling pathway (AID 743210; active = well fitted activation curve with a large enough effect in the signal ratio in the repeat runs, with a control signal flat, not every such curve was filed as active; the % refers to the signal ratio; also: series mostly up to about 63 µM)
In short: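 HSE-bla HeLa cells (beta-lactamase reporter under heat shock response elements), plated overnight, then exposed to compounds 5 h at 37 C; LiveBLAzer B/G FRET substrate added, 2.5 h at room temperature, fluorescence intensity read.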

[17] = molecular target: Peroxisome proliferator-activated receptor gamma (Homo sapiens) (UniProt P37231); test: qHTS assay to identify small molecule agonists of the peroxisome proliferator-activated receptor gamma (PPARg) signaling pathway (AID 743094; active = well fitted activation curve with a large enough effect in the signal ratio in the repeat runs, not every such curve was filed as active; the % refers to the signal ratio)
In short: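 Compounds dissolved in DMSO were added to PPARg UAS-bla HEK293H cells for 17 h at 37C, and reporter expression was quantified by fluorescence intensity after 1 h with LiveBLAzer B/G FRET substrate.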

[18] = molecular target: Peroxisome proliferator-activated receptor gamma (Homo sapiens) (UniProt P37231); test: qHTS assay to identify small molecule antagonists of the peroxisome proliferator-activated receptor gamma (PPARg) signaling pathway (AID 743191; calls by dose curve; also: series mostly up to about 63 µM; nearly all actives have a fitted effect of over 30% in size)
In short: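 GeneBLAzer PPARg UAS-bla HEK293H cells, 5 h post-plating, exposed to compounds 17 h at 37C. LiveBLAzer B/G FRET substrate added for 1 h at room temperature; beta-lactamase reporter read by fluorescence intensity.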

[19] = qHTS assay for small molecule agonists of the antioxidant response element (ARE) signaling pathway (AID 743202; active = well fitted activation curve with a large enough effect in the signal ratio in the repeat runs, not every such curve was filed as active; the % refers to the signal ratio)
In short: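 ARE-bla HepG2 cells (beta-lactamase reporter under the antioxidant response element), plated 5 hours, then exposed to compounds 16 hours at 37 C. LiveBLAzer B/G FRET substrate added for 2 hours at room temperature; fluorescence intensity read.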

Measured: Potency

Peroxisome proliferator-activated receptor gamma (Homo sapiens), sequence (P37231 whole entry, looked up): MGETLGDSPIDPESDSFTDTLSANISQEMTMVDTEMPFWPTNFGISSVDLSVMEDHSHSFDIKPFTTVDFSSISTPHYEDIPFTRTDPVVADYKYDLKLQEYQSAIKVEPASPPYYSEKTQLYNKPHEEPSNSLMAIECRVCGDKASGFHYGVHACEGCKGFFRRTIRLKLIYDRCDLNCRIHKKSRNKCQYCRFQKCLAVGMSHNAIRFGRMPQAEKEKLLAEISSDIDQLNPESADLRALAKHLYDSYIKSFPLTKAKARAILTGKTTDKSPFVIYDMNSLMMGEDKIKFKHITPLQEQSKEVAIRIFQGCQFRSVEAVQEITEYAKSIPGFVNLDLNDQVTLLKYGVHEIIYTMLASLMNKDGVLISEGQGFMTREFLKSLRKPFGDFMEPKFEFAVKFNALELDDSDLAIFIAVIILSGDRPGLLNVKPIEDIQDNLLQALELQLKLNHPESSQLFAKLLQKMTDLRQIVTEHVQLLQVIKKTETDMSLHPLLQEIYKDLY
Aromatase (Homo sapiens), sequence (P11511 whole entry, looked up): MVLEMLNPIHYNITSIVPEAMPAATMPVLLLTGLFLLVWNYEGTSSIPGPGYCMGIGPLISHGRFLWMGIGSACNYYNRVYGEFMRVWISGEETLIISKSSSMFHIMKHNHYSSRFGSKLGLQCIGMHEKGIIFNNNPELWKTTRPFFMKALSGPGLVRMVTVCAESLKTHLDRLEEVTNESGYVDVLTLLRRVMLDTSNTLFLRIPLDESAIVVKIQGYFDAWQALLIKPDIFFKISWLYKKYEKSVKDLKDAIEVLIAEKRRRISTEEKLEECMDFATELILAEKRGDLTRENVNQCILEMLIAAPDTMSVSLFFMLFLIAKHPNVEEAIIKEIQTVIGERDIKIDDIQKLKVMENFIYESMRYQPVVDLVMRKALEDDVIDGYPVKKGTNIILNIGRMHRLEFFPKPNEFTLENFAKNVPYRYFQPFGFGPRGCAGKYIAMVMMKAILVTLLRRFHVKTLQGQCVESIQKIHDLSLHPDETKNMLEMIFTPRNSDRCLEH
Estrogen receptor (Homo sapiens), sequence (P03372 whole entry, looked up): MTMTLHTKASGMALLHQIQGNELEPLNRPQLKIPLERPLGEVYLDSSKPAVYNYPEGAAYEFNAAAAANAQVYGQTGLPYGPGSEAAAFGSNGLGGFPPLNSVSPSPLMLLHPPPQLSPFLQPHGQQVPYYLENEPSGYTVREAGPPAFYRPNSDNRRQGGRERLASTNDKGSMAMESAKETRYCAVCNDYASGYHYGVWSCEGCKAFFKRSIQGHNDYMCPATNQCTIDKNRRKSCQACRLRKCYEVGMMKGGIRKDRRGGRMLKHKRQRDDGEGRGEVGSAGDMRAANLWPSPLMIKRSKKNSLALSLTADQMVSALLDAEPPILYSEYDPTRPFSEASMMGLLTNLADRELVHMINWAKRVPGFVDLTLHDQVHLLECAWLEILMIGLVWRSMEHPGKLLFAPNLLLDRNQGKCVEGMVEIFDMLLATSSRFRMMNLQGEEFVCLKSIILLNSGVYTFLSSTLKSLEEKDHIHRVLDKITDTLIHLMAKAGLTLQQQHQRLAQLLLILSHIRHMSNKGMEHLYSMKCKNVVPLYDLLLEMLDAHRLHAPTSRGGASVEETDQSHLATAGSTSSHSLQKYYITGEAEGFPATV
Aryl hydrocarbon receptor (Homo sapiens), sequence (P35869 whole entry, looked up): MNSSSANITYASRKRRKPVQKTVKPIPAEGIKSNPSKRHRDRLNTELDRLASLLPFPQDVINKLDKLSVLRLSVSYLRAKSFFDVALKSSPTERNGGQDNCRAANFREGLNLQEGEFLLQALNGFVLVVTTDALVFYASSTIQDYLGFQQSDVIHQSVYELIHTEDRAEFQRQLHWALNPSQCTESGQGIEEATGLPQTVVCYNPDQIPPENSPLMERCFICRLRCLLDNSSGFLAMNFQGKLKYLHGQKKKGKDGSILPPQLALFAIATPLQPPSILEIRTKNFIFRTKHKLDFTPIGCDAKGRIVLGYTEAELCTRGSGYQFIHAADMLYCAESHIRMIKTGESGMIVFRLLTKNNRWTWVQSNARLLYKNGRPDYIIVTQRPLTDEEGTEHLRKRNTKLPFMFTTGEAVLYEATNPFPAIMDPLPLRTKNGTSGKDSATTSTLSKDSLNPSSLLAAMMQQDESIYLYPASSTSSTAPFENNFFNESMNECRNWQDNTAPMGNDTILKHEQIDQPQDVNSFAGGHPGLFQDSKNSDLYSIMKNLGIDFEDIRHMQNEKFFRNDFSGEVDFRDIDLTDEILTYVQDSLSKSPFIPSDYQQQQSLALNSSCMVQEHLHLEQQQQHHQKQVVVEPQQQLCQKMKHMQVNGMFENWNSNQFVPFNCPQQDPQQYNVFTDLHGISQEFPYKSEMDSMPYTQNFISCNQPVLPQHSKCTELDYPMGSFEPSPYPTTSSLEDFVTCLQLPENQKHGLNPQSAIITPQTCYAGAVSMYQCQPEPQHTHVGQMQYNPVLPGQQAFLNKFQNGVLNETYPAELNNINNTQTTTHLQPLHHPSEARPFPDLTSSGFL

CC[C@H](C)C(=O)O[C@H]1C[C@H](O)C=C2C=C[C@H](C)[C@H](CC[C@@H](O)C[C@@H](O)CC(=O)O)[C@H]21
inactive: [1] | [2] | [3] | [4] | [5] | [6] | [7] | [8] | [9] | Aromatase (Homo sapiens) | [10] | [11] | [12] | [13] | [14] | [15] | [16]

COc1cc(C(=S)N2CCOCC2)cc(OC)c1OC
inactive: [1] | [2] | [3] | [4] | [5] | [6] | [7] | [8] | [9] | Aromatase (Homo sapiens) | [10] | [11] | [12] | [17] | [18] | [13] | [19] | [14] | [15] | [16]

CCCCCCCCSCC
inactive: [1] | [2] | [3] | [4] | [5] | [6] | [7] | [8] | [9] | Aromatase (Homo sapiens) | [10] | [11] | [12] | [17] | [13] | [14] | [15] | [16]

COc1ccc(S(=O)(=O)N2c3ccc(Cl)cc3[C@@](O)(c3ccccc3Cl)[C@H]2C(=O)N2CCC[C@@H]2C(N)=O)cc1OC
inactive: [1] | [2] | [3] | [4] | [5] | [6] | [7] | [8] | [9] | Aromatase (Homo sapiens) | [10] | [11] | [12] | [18] | [13] | [19] | [15] | [16]

C=C(C)C(=O)OCC(C)(C)COC(=O)C(=C)C
inactive: [1] | [2] | [3] | [4] | [5] | [6] | [7] | [8] | [9] | Aromatase (Homo sapiens) | [10] | [11] | [12] | [17] | [18] | [13] | [19] | [14] | [15] | [16]

CCNC(=O)C1CC(C)CCC1C(C)C (stereo unspecified)
inactive: [1] | [2] | [3] | [4] | [5] | [6] | [7] | [8] | [9] | Aromatase (Homo sapiens) | [10] | [11] | [12] | [17] | [18] | [13] | [14] | [15] | [16]

CCOC(=O)c1ncn2c1CN(C)C(=O)c1cc(F)ccc1-2
inactive: [1] | [2] | [3] | [4] | [5] | [6] | [7] | [8] | [9] | Aromatase (Homo sapiens) | [10] | [11] | [12] | [17] | [18] | [13] | [19] | [14] | [15]
